For some of these results: Potency and affinity values are given separately.

Holding throughout (set-up): scale not given: direction of the effect not stated beside the values
Assay [1] deals with Protein translocase subunit SecA (Escherichia coli (strain K12)) (UniProt P10408). The assay can be described thus: Assay to Identify E. coli SecA ATPase Inhibitors. The format is functional. The note with it: 30 µM.
Assay [2] addresses T1, Ubiquitin-activating enzyme e1, putative (Leishmania donovani (strain BPK282A1)) (UniProt E9BSI1).
T1 sequence (whole entry): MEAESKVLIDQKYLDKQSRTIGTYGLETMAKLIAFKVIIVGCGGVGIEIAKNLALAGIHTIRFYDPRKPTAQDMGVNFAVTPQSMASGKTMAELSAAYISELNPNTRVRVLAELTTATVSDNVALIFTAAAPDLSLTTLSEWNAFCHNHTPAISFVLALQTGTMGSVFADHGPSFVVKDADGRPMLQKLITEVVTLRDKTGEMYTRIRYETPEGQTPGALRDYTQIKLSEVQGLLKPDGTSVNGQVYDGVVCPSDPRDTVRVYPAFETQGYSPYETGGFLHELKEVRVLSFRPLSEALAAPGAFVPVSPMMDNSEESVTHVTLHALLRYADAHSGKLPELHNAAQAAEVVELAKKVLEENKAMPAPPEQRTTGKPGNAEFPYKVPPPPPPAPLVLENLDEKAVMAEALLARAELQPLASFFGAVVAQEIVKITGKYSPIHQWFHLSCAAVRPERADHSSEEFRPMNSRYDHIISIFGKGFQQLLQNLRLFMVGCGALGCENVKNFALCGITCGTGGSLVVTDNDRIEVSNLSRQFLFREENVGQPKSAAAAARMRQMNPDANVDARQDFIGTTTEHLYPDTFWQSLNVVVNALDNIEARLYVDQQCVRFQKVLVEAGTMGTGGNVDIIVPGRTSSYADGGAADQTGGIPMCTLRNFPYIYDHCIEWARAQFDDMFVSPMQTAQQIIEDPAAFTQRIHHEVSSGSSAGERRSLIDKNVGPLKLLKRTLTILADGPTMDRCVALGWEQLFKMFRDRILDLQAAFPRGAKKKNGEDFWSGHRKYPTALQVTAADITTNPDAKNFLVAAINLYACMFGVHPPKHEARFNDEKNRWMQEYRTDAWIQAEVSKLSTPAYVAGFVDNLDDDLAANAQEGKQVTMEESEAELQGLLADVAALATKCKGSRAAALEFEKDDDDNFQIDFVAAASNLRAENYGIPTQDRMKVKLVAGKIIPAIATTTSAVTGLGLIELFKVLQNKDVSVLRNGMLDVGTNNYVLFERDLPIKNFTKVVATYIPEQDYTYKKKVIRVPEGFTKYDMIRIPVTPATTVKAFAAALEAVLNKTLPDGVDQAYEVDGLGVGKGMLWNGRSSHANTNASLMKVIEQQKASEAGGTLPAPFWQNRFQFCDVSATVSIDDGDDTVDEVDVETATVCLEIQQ
The assay can be described thus: Leishmania donovani Ubiquitin Activating Enzyme (LdE1). The assay is classed as functional. The note with it: 30 µM.

Assay [3] deals with AMP-activated protein kinase, AMPK (Homo sapiens) (UniProt P54646+O43741+P54619+Q9UGJ0+Q9Y478+Q13131+Q9UGI9). Description: AMP-dependent Kinase enzyme assay. An in vitro enzyme assay that detects ADP turnover that is directly proportional to AMPK activity. This uses naive AMPK that is activated during the assay with MK-8722. The settings on record: 30 µM. The format is functional.

Assay [4] deals with Sialic acid-binding Ig-like lectin 9 (Homo sapiens) (UniProt Q9Y336). The assay can be described thus: Hs-Siglec9 ALPHAscreen SOP 20170721. The note with it: 10 µM.
Sequence of Sialic acid-binding Ig-like lectin 9 (Homo sapiens) (Q9Y336 whole entry): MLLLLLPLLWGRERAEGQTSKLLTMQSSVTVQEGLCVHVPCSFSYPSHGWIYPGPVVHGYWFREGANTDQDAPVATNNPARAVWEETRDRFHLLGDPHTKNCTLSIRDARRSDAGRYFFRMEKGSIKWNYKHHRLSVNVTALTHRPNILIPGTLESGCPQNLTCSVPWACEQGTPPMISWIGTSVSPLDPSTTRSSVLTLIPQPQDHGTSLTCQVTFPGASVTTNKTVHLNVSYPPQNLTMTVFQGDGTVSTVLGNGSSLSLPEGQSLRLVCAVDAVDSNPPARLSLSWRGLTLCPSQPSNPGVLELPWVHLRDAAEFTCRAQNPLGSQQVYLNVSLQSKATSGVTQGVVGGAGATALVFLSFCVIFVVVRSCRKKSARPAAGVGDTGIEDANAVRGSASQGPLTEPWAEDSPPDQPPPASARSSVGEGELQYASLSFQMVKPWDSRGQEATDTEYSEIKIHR
The test system of assay [5] is Trypanosoma cruzi. Description: Trypanosoma cruzi phosphomannomutase and mannose-1-phosphate guanylyltransferase assay. The assay is classed as functional. The settings on record: 10 µM.
In assay [6] the target is T2, Arginase-2, mitochondrial (Homo sapiens) (UniProt P78540).
T2 sequence (whole entry): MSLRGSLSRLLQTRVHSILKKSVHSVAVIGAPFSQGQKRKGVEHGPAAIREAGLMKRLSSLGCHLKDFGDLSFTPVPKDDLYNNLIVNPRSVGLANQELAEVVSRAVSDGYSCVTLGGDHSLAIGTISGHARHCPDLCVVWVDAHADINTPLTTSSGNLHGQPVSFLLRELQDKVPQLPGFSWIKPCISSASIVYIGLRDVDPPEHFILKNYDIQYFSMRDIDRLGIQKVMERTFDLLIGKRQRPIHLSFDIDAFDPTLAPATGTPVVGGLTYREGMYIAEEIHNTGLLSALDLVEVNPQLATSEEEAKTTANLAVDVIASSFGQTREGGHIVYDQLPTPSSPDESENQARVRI
The assay can be described thus: in vitro enzyme assay to detect the production of urea directly proportional to the activity of Arginase II. Further: in the data most compounds retested in dose-response had high values. The format is functional. The settings on record: 33.3 µM.

For assay [7], the target named is T3, Proteasome subunit beta (Trypanosoma cruzi) (UniProt O96673).
T3 sequence (whole entry): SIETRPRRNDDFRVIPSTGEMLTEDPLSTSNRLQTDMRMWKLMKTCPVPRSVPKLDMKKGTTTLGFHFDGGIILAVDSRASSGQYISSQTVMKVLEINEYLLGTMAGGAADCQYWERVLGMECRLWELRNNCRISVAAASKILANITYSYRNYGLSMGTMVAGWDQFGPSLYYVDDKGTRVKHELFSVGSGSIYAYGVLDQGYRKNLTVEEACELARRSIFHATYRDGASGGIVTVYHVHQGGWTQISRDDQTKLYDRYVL
Description: Trypanosoma cruzi proteasome chymotrypsin-like activity (TcProtChymo) assay. Further: in the data most compounds retested in dose-response had high values. The format is functional. The note with it: 9.37 µM.

The species named for assay [8] is Homo sapiens. The assay can be described thus: To identify inhibition of the IFN signalling (Jak-Stat) pathway via expression of an eGFP reporter gene under the control of an IFN-stimulated response element (ISRE) containing MxA promoter. The assay is classed as functional. The settings on record: 30 µM. Background: In a reporter assay the amount or activity of a reporter protein is the signal.

Assay [9] addresses T4, Tyrosyl-tRNA synthetase, putative (Trypanosoma cruzi (strain CL Brener)) (UniProt Q4DSP6).
T4 sequence (whole entry): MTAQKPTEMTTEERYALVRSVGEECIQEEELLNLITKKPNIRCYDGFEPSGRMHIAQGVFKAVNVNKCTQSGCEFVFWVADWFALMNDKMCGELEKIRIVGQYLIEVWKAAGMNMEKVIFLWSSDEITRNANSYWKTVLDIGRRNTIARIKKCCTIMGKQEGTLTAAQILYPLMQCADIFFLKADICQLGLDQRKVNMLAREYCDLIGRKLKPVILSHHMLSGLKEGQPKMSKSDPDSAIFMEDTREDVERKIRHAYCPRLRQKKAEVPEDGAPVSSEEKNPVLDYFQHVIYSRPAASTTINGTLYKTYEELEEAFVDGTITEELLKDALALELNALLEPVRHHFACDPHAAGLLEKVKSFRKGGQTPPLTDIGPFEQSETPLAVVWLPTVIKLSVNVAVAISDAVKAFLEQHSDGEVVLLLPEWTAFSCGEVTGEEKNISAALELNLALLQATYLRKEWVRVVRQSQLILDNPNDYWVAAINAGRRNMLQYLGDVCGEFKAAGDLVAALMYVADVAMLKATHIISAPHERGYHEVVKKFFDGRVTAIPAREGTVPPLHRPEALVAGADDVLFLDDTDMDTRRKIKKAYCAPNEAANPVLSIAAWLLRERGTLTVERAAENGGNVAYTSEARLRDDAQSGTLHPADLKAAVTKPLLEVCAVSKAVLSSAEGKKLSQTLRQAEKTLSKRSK
The assay can be described thus: Trypanosoma cruzi tyrosyl tRNA synthetase (TcYRS) _High Tyrosine SOP. Further: in the data most compounds retested in dose-response had high values. The note with it: 30 µM. The assay is classed as functional.

Assay [10] addresses T4, Tyrosyl-tRNA synthetase, putative (Trypanosoma cruzi (strain CL Brener)). The assay can be described thus: Trypanosoma cruzi tyrosyl tRNA synthetase (TcYRS) SOP. The note with it: 30 µM. The format is functional.
Assay [11] addresses Chromo domain-containing protein 1 (Saccharomyces cerevisiae (strain ATCC 204508 / S288c) (Baker's yeast)) (UniProt P32657). The assay can be described thus: ScCHD-1 Enzyme Inhibition Assay. Further: in the data most compounds retested in dose-response had high values. The format is functional. The settings on record: 30 µM.

Sequence of Protein translocase subunit SecA (Escherichia coli (strain K12)) (P10408 whole entry): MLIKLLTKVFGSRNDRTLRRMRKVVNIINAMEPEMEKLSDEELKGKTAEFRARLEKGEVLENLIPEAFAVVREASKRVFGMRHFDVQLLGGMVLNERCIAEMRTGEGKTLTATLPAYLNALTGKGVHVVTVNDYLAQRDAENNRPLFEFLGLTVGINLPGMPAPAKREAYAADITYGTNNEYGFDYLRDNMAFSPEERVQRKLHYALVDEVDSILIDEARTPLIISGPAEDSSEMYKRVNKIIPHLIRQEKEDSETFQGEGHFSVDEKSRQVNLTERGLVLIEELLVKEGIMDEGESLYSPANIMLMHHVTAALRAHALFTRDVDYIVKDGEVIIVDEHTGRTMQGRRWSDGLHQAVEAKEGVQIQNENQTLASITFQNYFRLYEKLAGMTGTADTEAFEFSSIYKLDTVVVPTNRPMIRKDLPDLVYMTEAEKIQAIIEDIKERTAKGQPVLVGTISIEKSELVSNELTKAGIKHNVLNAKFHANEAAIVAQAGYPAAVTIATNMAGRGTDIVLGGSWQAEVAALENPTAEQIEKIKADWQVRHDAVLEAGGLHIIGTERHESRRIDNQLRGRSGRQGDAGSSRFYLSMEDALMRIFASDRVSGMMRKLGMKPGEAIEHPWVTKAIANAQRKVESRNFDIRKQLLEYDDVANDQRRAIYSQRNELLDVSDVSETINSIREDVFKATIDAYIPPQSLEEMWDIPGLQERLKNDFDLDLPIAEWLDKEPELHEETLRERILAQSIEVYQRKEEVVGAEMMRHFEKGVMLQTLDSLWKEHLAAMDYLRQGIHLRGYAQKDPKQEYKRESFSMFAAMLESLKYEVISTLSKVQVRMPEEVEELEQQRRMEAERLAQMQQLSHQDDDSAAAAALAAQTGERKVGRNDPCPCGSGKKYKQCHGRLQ
Sequence of Chromo domain-containing protein 1 (Saccharomyces cerevisiae (strain ATCC 204508 / S288c) (Baker's yeast)) (P32657 whole entry, the tested form may be a part): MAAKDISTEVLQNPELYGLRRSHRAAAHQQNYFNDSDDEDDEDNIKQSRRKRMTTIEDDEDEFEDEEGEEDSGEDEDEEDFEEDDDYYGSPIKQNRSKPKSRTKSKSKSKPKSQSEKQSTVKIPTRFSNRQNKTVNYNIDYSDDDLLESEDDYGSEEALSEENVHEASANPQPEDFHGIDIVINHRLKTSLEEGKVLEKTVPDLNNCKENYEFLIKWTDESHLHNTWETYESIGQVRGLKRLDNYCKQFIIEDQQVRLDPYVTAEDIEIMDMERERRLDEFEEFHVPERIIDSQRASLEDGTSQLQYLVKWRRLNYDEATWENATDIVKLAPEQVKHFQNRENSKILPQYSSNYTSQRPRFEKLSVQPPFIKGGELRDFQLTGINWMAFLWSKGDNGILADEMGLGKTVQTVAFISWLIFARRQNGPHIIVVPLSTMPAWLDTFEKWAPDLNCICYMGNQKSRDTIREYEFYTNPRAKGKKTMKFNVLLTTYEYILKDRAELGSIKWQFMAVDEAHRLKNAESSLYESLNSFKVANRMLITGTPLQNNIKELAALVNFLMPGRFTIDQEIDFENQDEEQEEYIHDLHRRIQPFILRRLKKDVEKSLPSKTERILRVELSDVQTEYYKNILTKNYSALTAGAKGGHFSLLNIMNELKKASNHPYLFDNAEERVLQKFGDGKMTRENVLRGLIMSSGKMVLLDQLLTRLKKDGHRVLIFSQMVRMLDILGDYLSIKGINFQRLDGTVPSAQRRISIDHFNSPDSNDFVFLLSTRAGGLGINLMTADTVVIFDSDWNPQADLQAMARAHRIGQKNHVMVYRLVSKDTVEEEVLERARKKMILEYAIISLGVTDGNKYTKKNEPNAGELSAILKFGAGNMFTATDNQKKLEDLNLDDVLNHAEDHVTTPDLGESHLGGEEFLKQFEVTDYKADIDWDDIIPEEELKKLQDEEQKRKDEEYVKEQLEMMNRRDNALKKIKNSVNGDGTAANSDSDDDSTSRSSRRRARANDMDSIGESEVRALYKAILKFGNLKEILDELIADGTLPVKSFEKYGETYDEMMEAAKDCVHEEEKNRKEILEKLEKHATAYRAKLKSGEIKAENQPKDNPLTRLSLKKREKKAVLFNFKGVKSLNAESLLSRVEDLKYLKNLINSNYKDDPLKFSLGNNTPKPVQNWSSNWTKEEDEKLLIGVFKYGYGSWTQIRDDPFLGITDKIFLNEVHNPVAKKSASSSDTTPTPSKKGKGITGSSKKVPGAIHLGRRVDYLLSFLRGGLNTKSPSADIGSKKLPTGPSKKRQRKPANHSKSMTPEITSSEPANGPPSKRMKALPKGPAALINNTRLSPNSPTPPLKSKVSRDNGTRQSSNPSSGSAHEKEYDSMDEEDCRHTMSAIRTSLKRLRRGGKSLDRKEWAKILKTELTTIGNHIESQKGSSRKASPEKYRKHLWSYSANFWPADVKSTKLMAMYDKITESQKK

Regarding `Cc1nn(C)c(N2CCOCC2)c1CNC1CCc2ccccc2C1` (stereo unspecified), the Percent Effect is -2.57% in assay [1]; 15.2% in assay [2]; -15% in [3]; 9.25% in assay [4]; 3.12% in [5]; -2.28% in assay [6]. In addition, the Percent Effect in assay [7] is -2.87%; in assay [8] it was 8.26%; in assay [9], 9.36%; in assay [10] it was 16.5%; in assay [11], -4.44%.
For the compound `Cc1ccccc1-n1ncc(C(=O)N2CCCC2c2cnn(C)c2)c1C` (stereo unspecified), the Percent Effect was -1.92% in assay [1]; 10.8% in assay [2]; -5.91% in [3]; -5.79% in [4]; 7.71% in [5]; -0.924% in [6]. For the same compound, the Percent Effect is 5.57% in assay [7]; -8.29% in assay [8]; 3.96% in assay [9]; 18.3% in assay [10]; -5.96% in [11].
`COc1ccc(C2CCCN2C(=O)c2cc3c([nH]c2=O)CCC3)cc1` (stereo unspecified): the Percent Effect in [1] was -6.57%; in assay [2], 5.41%; in [3], 2.86%; in [4] it was -3.27%; in assay [5] it was -2.73%; in assay [6] it was 4.58%. In addition, the Percent Effect in assay [7] is 17.5%; in [8], -1.92%; in assay [9], 11.9%; in assay [10] it was 8.54%; in [11] it was -6.14%.
As to `CC(C)(C)NC(=O)C1CSCN1S(=O)(=O)c1cccc(F)c1` (stereo unspecified), the Percent Effect in [1] was 1.74%; in assay [2] it was 8.22%; in assay [3] it was -2.49%; in assay [4], -2.56%; in assay [5] it was -8.81%; in assay [6], 0.909%. In addition, the Percent Effect in assay [7] was 20.2%; in assay [8], 12.2%; in [9], 3.23%; in [10], 10%; in assay [11] it was -1.73%.
Regarding `COc1cc(N2C[C@@H]3COC[C@]3(COCc3cccc(C)n3)C2)ncn1`, the Percent Effect in assay [1] was -0.6%; in [2] it was 2.7%; in assay [3] it was 3.71%; in assay [4] it was 5.38%; in assay [5] it was 4.79%; in assay [6], 0.955%. For the same compound, the Percent Effect in assay [7] is 17.7%; in assay [8], 27.6%; in [9] it was 1.08%; in [10] it was 2.56%; in assay [11] it was 2.03%.
In the case of `CN(Cc1ccc2c(c1)OCO2)Cc1nc2c(cnn2C)c(=O)[nH]1`, the Percent Effect is -3.58% in assay [1]; 5.26% in [2]; 0.733% in [3]; -4.42% in assay [4]; 0.467% in assay [5]; -4.32% in assay [6]. Further, the Percent Effect in assay [7] is -0.592%; in assay [8], 4.07%; in assay [9], 8.37%; in [10] it was 6.17%; in assay [11] it was -3.9%.
As for `O=S(=O)(NCC1CCN(c2ccccn2)CC1)c1ccccc1F`, the Percent Effect is -1.81% in [1]; 23.4% in assay [2]; 0.655% in [3]; -16.3% in assay [4]; 3.25% in assay [5]; -5.81% in [6]. For the same compound, the Percent Effect in assay [7] was 12%; in [8] it was 14.5%; in assay [9], 2.12%; in [10] it was 14.1%; in assay [11], -12.6%.
For `CCc1nnsc1C(=O)NC1CCN(c2ccccn2)CC1`, the Percent Effect in assay [1] is -1.79%; in assay [2] it was 18.9%; in assay [3] it was 1.62%; in [4], 8.18%; in [5], 5.38%; in assay [6] it was 21.1%. Further, the Percent Effect in [7] was 15%; in [8], 15.5%; in [9], 3.23%; in [10], 16.1%; in assay [11], -7.21%.
As to `Cc1ccc(C)c(C(NC(=O)C(C)(C)C)c2cccnc2)c1` (stereo unspecified), the Percent Effect in [1] was -1.95%; in [2] it was 13%; in [3] it was 3.34%; in assay [4] it was -1.13%; in [5], 4.63%; in [6] it was -0.645%. Also, the Percent Effect in assay [7] was 14.3%; in [8], 21.8%; in [9], 4.23%; in assay [10], 6.41%; in assay [11], -10.2%.
Take `COc1cc(C)nc(N2CCN(C(=O)c3ccc[nH]3)CC2)n1`: the Percent Effect is -5.18% in assay [1]; 10.8% in assay [2]; -2.76% in assay [3]; 14.9% in [4]; 3.68% in assay [5]; -5.21% in assay [6]. Also, the Percent Effect is 4.14% in assay [7]; 17.1% in assay [8]; 1.48% in assay [9]; 6.17% in assay [10]; -10.1% in assay [11].
Consider `c1cnc(N2C[C@H]3CCN(c4cccnc4)C[C@H]3C2)nc1`, for which the Percent Effect is -6.23% in assay [1]; -5.41% in assay [2]; -3.42% in [3]; -2.92% in assay [4]; -2.15% in assay [5]; -0.417% in [6]. Further, the Percent Effect in assay [7] amounted to 26.1%; in [8], 6.67%; in assay [9], 5.94%; in assay [10], 13.4%; in assay [11], 7.23%.

For the origin of these results see ChEMBL document CHEMBL3988442, “University of Dundee, Small-Polar-MMV Screening Library” (2021).
